We go through 13 compounds from PubChem BioAssay.

Molecules are shown by their SMILES. Values without a mark were called inactive. The source made the active and inactive calls.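 The calls were made as follows: active = thallium flux through the channel raised or lowered by more than 3 SD from vehicle-only wells, actives on both sides; inactive = the rest.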

Holding throughout (experiment): BK channel mutant inhibitors and activators – cell-based, U2OS BacMam, thallium flux, beta subunits, selectivity assay, profiling panel (AID 1259406);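 also: initial slope of Thallos dye fluorescence rise after thallium is added; log ratio against the mean of 0.3% DMSO vehicle wells on the same plate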
One assay deals with F380Y. Particulars: U2OS BacMam BK variants, at 30 µM.
The next assay deals with F380Y/beta1. To be noted: U2OS BacMam BK variants, at 30 µM.
The next assay relates to F380Y/beta2Delta. To be noted: U2OS BacMam BK variants, at 30 µM.
Another assay concerns F380Y/beta4. Particulars: U2OS BacMam BK variants, at 30 µM.
The target in assay [1] is Calcium-activated potassium channel subunit alpha-1 (Homo sapiens) + Leucine-rich repeat-containing protein 26 (Homo sapiens) (UniProt Q12791+Q2I0M4). Particulars: U2OS BacMam BK variants, F380Y/Slo1WT/gamma1, at 30 µM.
For the next assay, the system named is R275C. To be noted: U2OS BacMam BK variants, at 30 µM.
Another assay has as its system R275C/beta1. To be noted: U2OS BacMam BK variants, at 30 µM.
The test system of another assay is R275C/beta2Delta. Particulars: U2OS BacMam BK variants, at 30 µM.
A further assay concerns R275C/beta4. To be noted: U2OS BacMam BK variants, at 30 µM.
A further assay deals with R275C/Slo1WT/beta2. Particulars: U2OS BacMam BK variants, at 30 µM.

Sequence of Calcium-activated potassium channel subunit alpha-1 (Homo sapiens) + Leucine-rich repeat-containing protein 26 (Homo sapiens) (Q2I0M4 whole entry, looked up, one chain of several): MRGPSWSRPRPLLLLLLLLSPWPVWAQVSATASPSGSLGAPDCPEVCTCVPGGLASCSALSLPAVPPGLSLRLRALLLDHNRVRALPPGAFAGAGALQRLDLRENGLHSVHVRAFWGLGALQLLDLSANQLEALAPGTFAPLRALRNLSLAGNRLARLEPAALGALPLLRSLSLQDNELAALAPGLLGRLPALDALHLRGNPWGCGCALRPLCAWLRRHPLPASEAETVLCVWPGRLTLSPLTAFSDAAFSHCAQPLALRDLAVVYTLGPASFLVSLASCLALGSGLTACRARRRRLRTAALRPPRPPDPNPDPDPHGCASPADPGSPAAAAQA

Regarding `Cc1noc(C=Cc2sccc2C2OCCO2)c1[N+](=O)[O-]`, the log fold change Tl+ flux is 0.00373 with F380Y; 0.00792 in the assay with F380Y/beta1; -0.0403 in the assay with F380Y/beta2Delta; -0.0687 in the assay with F380Y/beta4; -0.0936 in assay [1]; 0.00445 in the assay on R275C. For the same compound, the log fold change Tl+ flux in the assay with R275C/beta1 was -0.0604; in the assay on R275C/beta2Delta, -0.0701; in the assay on R275C/beta4, -0.00776; in the assay on R275C/Slo1WT/beta2, -0.000775.
Regarding `Cc1nc2ccc(C(=O)O)cc2[nH]1`, the log fold change Tl+ flux is 0.0381 in the assay on F380Y; 0.0177 with F380Y/beta1; 0.0131 with F380Y/beta2Delta; 0.0015 in the assay on F380Y/beta4; 0.0154 in assay [1]; 0.0142 in the assay with R275C. Further, the log fold change Tl+ flux is 0.0541 in the assay on R275C/beta1, 0.0118 with R275C/beta2Delta, -0.00127 in the assay with R275C/beta4 and 0.0354 in the assay with R275C/Slo1WT/beta2.
Consider `O=C(NCCSCc1ccco1)c1cncc(Br)c1`, for which the log fold change Tl+ flux is 0.0566 in the assay with F380Y; -0.00628 with F380Y/beta1; 0.00549 in the assay on F380Y/beta2Delta; 0.0375 in the assay with F380Y/beta4; 0.0375 in assay [1]; -0.0119 in the assay with R275C. Also, the log fold change Tl+ flux is 0.0315 in the assay on R275C/beta1, 0.0453 in the assay on R275C/beta2Delta, -0.016 in the assay on R275C/beta4 and 0.024 in the assay on R275C/Slo1WT/beta2.
With `CC12CCC(c3c1nn(-c1ccccc1)c3C(F)(F)F)C2(C)C` (stereo not given), the log fold change Tl+ flux with F380Y is 0.0382; in the assay with F380Y/beta1, 0.00752; in the assay on F380Y/beta2Delta, 0.00374; in the assay with F380Y/beta4 it was 0.00603; in assay [1], 0.00466; in the assay with R275C, 0.00439. For the same compound, the log fold change Tl+ flux with R275C/beta1 is -0.0295; with R275C/beta2Delta, 0.0124; with R275C/beta4, -0.0271; with R275C/Slo1WT/beta2, -0.0353.
In the case of `Cc1ccc(C(=O)CC(=CC(=C(C#N)c2ccc([N+](=O)[O-])cc2)c2ccc(C)cc2)c2ccccc2)cc1`, the log fold change Tl+ flux was 0.00161 in the assay on F380Y; 0.0132 with F380Y/beta1; -0.0182 with F380Y/beta2Delta; -0.0433 in the assay on F380Y/beta4; -0.0481 in assay [1]; -0.0132 with R275C. For the same compound, the log fold change Tl+ flux is -0.025 with R275C/beta1, -0.0508 in the assay with R275C/beta2Delta, -0.0482 in the assay with R275C/beta4 and -0.0297 with R275C/Slo1WT/beta2.
For `Clc1ccc(-c2cnc(-c3ccc(Cl)cc3)o2)cc1`, the log fold change Tl+ flux with F380Y is 0.0159; with F380Y/beta1, -0.0226; with F380Y/beta2Delta, 0.0345; with F380Y/beta4, -0.00734; in [1], -0.0607; in the assay with R275C, 0.0428. Besides, the log fold change Tl+ flux was 0.00118 with R275C/beta1, 0.0163 in the assay with R275C/beta2Delta, 0.00237 with R275C/beta4 and -0.017 with R275C/Slo1WT/beta2.
As to `O=c1[nH]c2ccc(Cl)cc2c2oc(-c3ccccc3)nc12`, the log fold change Tl+ flux with F380Y is -0.0228; in the assay with F380Y/beta1, 0.00567; with F380Y/beta2Delta, -0.059; in the assay with F380Y/beta4, -0.0224; in assay [1], -0.0128; with R275C, 0.01. Also, the log fold change Tl+ flux in the assay with R275C/beta1 is 0.031; with R275C/beta2Delta it was 0.0322; in the assay with R275C/beta4, 0.0357; in the assay on R275C/Slo1WT/beta2, -0.0021.
With `CN1c2ccsc2C(=O)C(=NNc2cccc(C(F)(F)F)c2)S1(=O)=O`, the log fold change Tl+ flux with F380Y was -0.0122; in the assay on F380Y/beta1 it was 0.00552; in the assay on F380Y/beta2Delta it was 0.00348; in the assay with F380Y/beta4 it was 0.0228; in assay [1], -0.0208; in the assay with R275C, -0.00855. Besides, the log fold change Tl+ flux with R275C/beta1 is 0.0113; in the assay with R275C/beta2Delta, 0.00493; with R275C/beta4, -0.00494; in the assay on R275C/Slo1WT/beta2, -0.0248.
On to `CCOC(=O)NN=C(C)C(C)=NNC(=O)OCC`, for which the log fold change Tl+ flux is -0.0316 with F380Y; -0.0656 with F380Y/beta1; -0.0255 in the assay with F380Y/beta2Delta; -0.0305 with F380Y/beta4; -0.00664 in assay [1]; -0.0333 with R275C. In addition, the log fold change Tl+ flux was -0.0653 with R275C/beta1, -0.00622 with R275C/beta2Delta, -0.0094 in the assay on R275C/beta4 and 0.0167 with R275C/Slo1WT/beta2.
As to `CC1(C)CC(=O)C=C(NCCCCCCCCNC2=CC(=O)CC(C)(C)C2)C1`, the log fold change Tl+ flux in the assay on F380Y is 0.000907; with F380Y/beta1, 0.0262; in the assay with F380Y/beta2Delta, 0.0043; in the assay with F380Y/beta4, 0.0246; in assay [1] it was -0.0867; with R275C, -0.0564. Further, the log fold change Tl+ flux in the assay with R275C/beta1 is -0.0828; in the assay on R275C/beta2Delta it was -0.0562; with R275C/beta4 it was -0.0723; in the assay on R275C/Slo1WT/beta2 it was -0.149 (active).
Consider `C#Cc1cccc(NS(=O)(=O)c2ccc(Cl)c(Cl)c2)c1`, for which the log fold change Tl+ flux in the assay with F380Y is 0.107 (active); in the assay with F380Y/beta1, 0.533 (active); in the assay with F380Y/beta2Delta, 0.116 (active); in the assay with F380Y/beta4 it was 0.222 (active); in assay [1], 0.182 (active); in the assay with R275C, -0.0107. For the same compound, the log fold change Tl+ flux in the assay with R275C/beta1 was 0.291 (active); with R275C/beta2Delta, 0.158 (active); in the assay with R275C/beta4 it was 0.196 (active); in the assay on R275C/Slo1WT/beta2 it was -0.0633.
As to `CN(Cc1nnc(-c2ccc3ccccc3c2)o1)c1nnc(C(F)(F)F)s1`, the log fold change Tl+ flux in the assay with F380Y is 0.00202; in the assay with F380Y/beta1 it was 0.0221; with F380Y/beta2Delta, 0.0123; in the assay on F380Y/beta4, -0.0118; in assay [1] it was -0.0041; in the assay with R275C it was 4.3e-05. For the same compound, the log fold change Tl+ flux is -0.0299 in the assay with R275C/beta1, -0.000282 with R275C/beta2Delta, -0.0251 in the assay on R275C/beta4 and 0.0181 in the assay on R275C/Slo1WT/beta2.
For `O=C(NC(=O)c1ccccc1Oc1ccc(Cl)cc1Cl)Nc1cc(Cl)cc(Cl)c1`, the log fold change Tl+ flux in the assay with F380Y was 0.0204; in the assay with F380Y/beta1, 0.0216; in the assay with F380Y/beta2Delta it was -0.00408; with F380Y/beta4, -0.00832; in assay [1], 0.0199; with R275C, 0.0363. The log fold change Tl+ flux in the assay with R275C/beta1 is -0.0332; in the assay on R275C/beta2Delta, 0.00447; in the assay with R275C/beta4 it was 0.0362; in the assay with R275C/Slo1WT/beta2, -0.00947.
